These results are taken from PMC7862700, “An all-to-all approach to the identification of sequence-specific readers for epigenetic DNA modifications on cytosine”.

Test in all cases: DAPPL (digital affinity profiling via proximity ligation, sequencing); 10 mM Tris-HCl pH 7.5, 50 mM NaCl, 1 mM DTT, 4% glycerol, room temperature, 30 min; GST-TFs on glutathione beads, 16-mer random dsDNA library, 0.1% formaldehyde crosslink after washing; high values mean tight binding
What all share (conditions): protein: recombinant; tags: N-terminal GST; dsDNA, one strand shown

In one experiment the target is T1, ELK4 (Homo sapiens, UniProt P28324-2 1-405).
T1 sequence: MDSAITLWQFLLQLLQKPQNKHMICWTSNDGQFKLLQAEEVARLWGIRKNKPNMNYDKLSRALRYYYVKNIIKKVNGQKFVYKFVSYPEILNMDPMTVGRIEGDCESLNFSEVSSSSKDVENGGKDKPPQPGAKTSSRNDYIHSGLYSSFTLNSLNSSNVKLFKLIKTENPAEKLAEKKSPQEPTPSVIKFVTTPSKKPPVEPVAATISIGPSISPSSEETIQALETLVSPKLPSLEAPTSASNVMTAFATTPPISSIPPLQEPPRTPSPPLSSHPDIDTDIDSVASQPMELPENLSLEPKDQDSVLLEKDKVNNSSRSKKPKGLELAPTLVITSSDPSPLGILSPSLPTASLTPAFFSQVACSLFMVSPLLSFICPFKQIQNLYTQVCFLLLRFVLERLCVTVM
The procedure, abridged: (§1)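 Binding signal is each hexamer's read frequency for a factor divided by its frequency in the tag-only sample. The factors were GST-fused human transcription factors from yeast, captured on glutathione beads, DNA-barcoded and pooled with that sample. Pools were incubated with 200 nmole of a random double-stranded 16-mer DNA library in Tris/NaCl/DTT/glycerol buffer at room temperature for 30 min, then washed, crosslinked with 0.1% formaldehyde, proximity-ligated with BsaI/T4 ligase (1 h, 37 °C), PCR-amplified and sequenced on an Illumina NextSeq500.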

The next experiment addresses T2, ETV3L (Homo sapiens, UniProt Q6ZN32 1-361).
T2 sequence: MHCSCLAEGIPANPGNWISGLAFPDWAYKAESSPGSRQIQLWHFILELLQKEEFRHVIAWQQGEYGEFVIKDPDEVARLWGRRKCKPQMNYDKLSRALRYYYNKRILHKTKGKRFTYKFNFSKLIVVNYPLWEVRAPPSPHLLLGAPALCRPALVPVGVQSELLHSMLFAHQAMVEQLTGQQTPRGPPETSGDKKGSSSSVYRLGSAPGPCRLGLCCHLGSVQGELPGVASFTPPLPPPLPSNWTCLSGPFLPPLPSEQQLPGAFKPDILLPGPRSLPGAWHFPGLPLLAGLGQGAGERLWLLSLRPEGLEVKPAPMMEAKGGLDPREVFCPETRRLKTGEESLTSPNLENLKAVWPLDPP
The procedure, abridged:
as §1

The target of the next experiment is ELF1 (Homo sapiens, UniProt P32519 1-619). The essentials:
as §1

In another experiment the target is T3, ERF (Homo sapiens, UniProt P50548 1-548).
T3 sequence: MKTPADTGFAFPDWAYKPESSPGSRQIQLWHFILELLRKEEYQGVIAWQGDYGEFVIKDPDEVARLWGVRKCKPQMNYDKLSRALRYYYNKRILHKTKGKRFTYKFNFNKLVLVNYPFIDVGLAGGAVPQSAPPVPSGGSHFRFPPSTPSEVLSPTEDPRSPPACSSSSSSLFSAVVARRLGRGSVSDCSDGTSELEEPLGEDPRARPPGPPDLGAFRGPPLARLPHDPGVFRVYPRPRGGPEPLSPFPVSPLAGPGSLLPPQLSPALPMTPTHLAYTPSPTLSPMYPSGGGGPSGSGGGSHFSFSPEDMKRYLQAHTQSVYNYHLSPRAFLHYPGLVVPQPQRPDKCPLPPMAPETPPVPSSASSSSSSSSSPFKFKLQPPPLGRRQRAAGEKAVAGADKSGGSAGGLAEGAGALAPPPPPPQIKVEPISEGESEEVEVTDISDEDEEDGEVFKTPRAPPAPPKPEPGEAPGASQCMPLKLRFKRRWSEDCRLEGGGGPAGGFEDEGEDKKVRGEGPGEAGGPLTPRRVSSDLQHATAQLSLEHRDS
The procedure, abridged: as §1

In the next experiment the target is T4, ETV7 (Homo sapiens, UniProt Q9Y603 1-341).
T4 sequence: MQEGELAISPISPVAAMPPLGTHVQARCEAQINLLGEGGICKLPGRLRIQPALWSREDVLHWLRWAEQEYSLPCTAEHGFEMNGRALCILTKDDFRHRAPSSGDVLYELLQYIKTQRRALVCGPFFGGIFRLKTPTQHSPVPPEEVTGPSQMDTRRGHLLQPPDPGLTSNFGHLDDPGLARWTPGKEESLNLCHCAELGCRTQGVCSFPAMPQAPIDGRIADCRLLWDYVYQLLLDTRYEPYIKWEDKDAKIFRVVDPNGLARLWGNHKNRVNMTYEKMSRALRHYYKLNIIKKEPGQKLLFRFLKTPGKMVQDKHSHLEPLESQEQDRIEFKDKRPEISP
The essentials: as §1

Another experiment concerns the target T5, ETV2 (Homo sapiens, UniProt O00321 1-342).
T5 sequence: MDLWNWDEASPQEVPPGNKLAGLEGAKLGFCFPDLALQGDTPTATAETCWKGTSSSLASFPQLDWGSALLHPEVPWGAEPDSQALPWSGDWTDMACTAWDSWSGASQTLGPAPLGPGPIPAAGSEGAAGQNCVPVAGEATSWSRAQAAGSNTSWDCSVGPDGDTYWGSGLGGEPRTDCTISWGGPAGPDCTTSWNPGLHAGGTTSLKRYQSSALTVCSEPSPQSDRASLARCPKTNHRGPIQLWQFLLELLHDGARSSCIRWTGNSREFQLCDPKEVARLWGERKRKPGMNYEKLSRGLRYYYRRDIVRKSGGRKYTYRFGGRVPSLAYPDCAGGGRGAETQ
The essentials: as §1

Another experiment concerns the target T6, ELK3 (Homo sapiens, UniProt P41970 1-407).
T6 sequence: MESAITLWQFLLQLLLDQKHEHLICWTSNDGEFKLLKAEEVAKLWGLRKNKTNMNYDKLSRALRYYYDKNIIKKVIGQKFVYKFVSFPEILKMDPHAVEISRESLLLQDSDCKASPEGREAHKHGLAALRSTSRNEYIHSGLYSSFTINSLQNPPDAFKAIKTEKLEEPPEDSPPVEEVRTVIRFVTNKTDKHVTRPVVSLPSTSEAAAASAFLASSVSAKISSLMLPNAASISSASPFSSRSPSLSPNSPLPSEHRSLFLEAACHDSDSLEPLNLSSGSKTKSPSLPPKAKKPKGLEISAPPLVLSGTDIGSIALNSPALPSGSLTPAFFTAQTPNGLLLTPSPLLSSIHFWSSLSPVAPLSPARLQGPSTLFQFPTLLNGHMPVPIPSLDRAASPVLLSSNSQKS
The procedure, abridged:
as §1

Another experiment addresses T7, SPDEF (Homo sapiens, UniProt O95238 1-335).
T7 sequence: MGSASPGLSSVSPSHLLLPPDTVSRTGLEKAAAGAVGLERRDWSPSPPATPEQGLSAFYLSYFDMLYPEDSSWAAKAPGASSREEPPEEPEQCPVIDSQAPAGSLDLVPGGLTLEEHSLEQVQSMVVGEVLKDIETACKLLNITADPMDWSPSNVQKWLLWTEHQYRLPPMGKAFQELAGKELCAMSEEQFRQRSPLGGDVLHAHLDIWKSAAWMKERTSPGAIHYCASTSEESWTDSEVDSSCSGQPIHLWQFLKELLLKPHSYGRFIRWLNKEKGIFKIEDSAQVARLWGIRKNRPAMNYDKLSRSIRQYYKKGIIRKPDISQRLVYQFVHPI
The essentials:
as §1

The next experiment addresses T8, ELK1 (Homo sapiens, UniProt P19419 1-428).
T8 sequence: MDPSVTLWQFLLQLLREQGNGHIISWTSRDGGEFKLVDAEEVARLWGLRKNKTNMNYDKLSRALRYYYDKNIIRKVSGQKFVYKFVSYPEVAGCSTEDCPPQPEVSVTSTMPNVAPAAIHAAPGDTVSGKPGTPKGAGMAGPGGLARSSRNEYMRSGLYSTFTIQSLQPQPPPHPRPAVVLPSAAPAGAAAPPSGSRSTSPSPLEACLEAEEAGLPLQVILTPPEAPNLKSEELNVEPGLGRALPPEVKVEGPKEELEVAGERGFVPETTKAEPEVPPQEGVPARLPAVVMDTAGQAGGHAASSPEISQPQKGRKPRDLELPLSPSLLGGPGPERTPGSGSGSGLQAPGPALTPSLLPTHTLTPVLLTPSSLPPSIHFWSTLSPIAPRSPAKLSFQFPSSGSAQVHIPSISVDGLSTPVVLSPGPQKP
The essentials:
as §1

For the next experiment, the target named is T9, FEV (Homo sapiens, UniProt Q99581 1-238).
T9 sequence: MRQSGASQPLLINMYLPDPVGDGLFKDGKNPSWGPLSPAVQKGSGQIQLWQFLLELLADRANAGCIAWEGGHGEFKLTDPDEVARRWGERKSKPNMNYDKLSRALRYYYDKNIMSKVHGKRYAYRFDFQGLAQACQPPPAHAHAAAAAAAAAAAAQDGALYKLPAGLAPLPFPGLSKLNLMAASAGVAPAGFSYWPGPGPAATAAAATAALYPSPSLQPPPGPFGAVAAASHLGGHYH
The essentials:
as §1

The target of another experiment is T10, GABPA (Homo sapiens, UniProt Q06546 1-454).
T10 sequence: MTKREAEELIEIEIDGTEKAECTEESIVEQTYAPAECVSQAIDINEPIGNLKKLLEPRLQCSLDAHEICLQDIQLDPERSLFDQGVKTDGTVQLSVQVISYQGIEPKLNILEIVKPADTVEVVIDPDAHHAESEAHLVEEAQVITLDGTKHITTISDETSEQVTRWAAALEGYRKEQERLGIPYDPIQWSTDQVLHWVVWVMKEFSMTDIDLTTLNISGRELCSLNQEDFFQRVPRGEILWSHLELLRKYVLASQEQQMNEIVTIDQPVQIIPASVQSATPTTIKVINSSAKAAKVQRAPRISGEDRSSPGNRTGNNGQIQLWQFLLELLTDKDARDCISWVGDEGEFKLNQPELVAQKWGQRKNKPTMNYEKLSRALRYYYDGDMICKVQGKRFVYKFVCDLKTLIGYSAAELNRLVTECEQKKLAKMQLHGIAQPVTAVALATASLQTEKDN
The essentials:
as §1

A further experiment has as its target SPI1 (Homo sapiens, UniProt P17947 1-270). The procedure, abridged: as §1
The next experiment addresses SPIB (Homo sapiens, UniProt Q01892 1-262). The essentials:
as §1

Another experiment deals with CRX (Homo sapiens, UniProt O43186 1-299). The essentials: as §1
The next experiment deals with T11, ETS2 (Homo sapiens, UniProt P15036 1-469).
T11 sequence: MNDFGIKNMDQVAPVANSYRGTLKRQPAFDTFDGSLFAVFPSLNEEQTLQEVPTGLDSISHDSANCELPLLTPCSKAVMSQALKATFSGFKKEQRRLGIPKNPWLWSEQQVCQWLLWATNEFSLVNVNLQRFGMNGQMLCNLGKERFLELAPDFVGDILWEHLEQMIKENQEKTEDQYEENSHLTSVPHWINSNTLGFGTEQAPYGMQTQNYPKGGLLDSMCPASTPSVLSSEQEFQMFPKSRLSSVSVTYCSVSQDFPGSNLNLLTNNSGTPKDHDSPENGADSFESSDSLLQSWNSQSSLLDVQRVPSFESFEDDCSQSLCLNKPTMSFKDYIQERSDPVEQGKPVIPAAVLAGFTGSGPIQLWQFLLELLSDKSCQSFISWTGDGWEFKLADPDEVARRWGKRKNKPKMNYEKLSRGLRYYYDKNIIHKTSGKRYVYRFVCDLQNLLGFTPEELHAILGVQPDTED
The procedure, abridged: as §1

In another experiment the target is T12, ETV3 (Homo sapiens, UniProt P41162-2 1-143).
T12 sequence: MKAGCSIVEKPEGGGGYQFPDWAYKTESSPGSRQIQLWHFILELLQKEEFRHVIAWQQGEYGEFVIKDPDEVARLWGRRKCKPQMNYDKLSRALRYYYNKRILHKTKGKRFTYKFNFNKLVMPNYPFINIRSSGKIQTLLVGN
The essentials: as §1

Another experiment addresses ETV6 (Homo sapiens, UniProt P41212 1-452). The essentials:
as §1

Sequence of SPIB (Q01892 whole entry): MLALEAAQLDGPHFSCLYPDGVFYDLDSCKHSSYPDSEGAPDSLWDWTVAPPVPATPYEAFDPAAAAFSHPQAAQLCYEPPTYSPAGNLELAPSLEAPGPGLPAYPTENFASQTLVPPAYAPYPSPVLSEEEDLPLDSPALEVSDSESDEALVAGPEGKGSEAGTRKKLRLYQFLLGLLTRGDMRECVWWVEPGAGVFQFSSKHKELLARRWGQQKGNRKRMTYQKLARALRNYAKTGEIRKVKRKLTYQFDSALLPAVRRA
Sequence of ELF1 (P32519 whole entry): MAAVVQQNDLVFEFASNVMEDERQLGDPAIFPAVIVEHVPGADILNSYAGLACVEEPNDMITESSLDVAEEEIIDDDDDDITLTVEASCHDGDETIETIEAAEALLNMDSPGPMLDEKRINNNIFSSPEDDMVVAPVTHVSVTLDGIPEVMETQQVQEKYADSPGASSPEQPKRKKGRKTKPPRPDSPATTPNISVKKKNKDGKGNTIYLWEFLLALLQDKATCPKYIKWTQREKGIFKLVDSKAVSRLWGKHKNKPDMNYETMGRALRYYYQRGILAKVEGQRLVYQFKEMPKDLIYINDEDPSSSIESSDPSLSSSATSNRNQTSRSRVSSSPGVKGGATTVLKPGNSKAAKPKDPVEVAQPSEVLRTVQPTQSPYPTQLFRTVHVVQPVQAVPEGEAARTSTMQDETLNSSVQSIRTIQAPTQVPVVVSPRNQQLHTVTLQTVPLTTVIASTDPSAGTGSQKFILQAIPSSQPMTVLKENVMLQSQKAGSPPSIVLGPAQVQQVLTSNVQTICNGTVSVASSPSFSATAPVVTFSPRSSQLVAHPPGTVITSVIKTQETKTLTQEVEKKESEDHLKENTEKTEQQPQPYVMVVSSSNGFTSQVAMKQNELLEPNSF
Sequence of ETV6 (P41212 whole entry): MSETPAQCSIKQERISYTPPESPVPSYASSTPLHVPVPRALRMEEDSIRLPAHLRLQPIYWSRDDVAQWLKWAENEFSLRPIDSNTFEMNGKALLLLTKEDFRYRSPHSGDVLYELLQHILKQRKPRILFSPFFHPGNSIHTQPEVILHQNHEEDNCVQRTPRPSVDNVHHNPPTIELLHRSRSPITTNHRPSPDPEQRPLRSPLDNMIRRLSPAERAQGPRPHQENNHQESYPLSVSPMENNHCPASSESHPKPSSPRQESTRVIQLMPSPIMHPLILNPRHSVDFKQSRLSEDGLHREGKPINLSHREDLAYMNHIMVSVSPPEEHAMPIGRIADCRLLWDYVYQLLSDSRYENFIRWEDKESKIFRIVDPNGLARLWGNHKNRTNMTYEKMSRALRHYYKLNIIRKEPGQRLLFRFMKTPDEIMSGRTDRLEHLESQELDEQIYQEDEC
Sequence of CRX (O43186 whole entry): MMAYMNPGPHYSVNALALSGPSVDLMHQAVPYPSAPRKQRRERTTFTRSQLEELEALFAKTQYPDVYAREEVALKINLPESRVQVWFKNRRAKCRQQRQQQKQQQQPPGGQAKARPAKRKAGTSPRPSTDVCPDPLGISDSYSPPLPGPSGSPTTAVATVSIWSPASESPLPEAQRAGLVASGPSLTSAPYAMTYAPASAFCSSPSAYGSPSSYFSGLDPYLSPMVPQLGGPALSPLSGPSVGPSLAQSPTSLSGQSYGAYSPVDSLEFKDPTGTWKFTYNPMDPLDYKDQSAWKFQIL

On to GCGCAC, for which the binding signal is 1.07 fold enrichment (6-mer frequency, TF over GST control) with ELK4 and 1.03 fold enrichment (6-mer frequency, TF over GST control) in the experiment with ETV3L.

As to ACACAG, the binding signal with ELF1 is 1.05 fold enrichment (6-mer frequency, TF over GST control); with ELK4, 1.12 fold enrichment (6-mer frequency, TF over GST control); in the experiment with ERF, 1.04 fold enrichment (6-mer frequency, TF over GST control); in the experiment with ETV3L it was 1.05 fold enrichment (6-mer frequency, TF over GST control); with ETV7 it was 1.13 fold enrichment (6-mer frequency, TF over GST control).

As for GGCCTG, the binding signal with ELK4 was 1.08 fold enrichment (6-mer frequency, TF over GST control); with ETV2 it was 1.06 fold enrichment (6-mer frequency, TF over GST control); with ETV3L, 1.04 fold enrichment (6-mer frequency, TF over GST control); with ETV7, 1.03 fold enrichment (6-mer frequency, TF over GST control).

As for GCATAT, the binding signal is 1.04 fold enrichment (6-mer frequency, TF over GST control) with ELK3; 1.07 fold enrichment (6-mer frequency, TF over GST control) in the experiment with ELK4; 1.02 fold enrichment (6-mer frequency, TF over GST control) with ETV2; 1.01 fold enrichment (6-mer frequency, TF over GST control) with SPDEF; 1.08 fold enrichment (6-mer frequency, TF over GST control) with ETV7.

For the sequence GGCAGC, the binding signal was 1.02 fold enrichment (6-mer frequency, TF over GST control) with ELK1; 1.02 fold enrichment (6-mer frequency, TF over GST control) with FEV; 1.02 fold enrichment (6-mer frequency, TF over GST control) with ETV2.

Turning to ATAACG, the binding signal is 1.04 fold enrichment (6-mer frequency, TF over GST control) in the experiment with ELK1; 1 fold enrichment (6-mer frequency, TF over GST control) with GABPA; 1.01 fold enrichment (6-mer frequency, TF over GST control) with SPI1; 1.01 fold enrichment (6-mer frequency, TF over GST control) with SPIB; 1 fold enrichment (6-mer frequency, TF over GST control) with CRX; 1.05 fold enrichment (6-mer frequency, TF over GST control) with ETS2. For the same sequence, the binding signal with ETV3 was 1.05 fold enrichment (6-mer frequency, TF over GST control); with ETV6, 1.03 fold enrichment (6-mer frequency, TF over GST control).
